Assay in all cases: NCI-60 one-dose screen, 48 h (100 = growth as untreated, 0 = no growth, -100 = all killed)
What all share (settings): 10 µM unless noted

Assay [1] deals with DU-145 prostate.
Assay [2] has as its system K-562 leukemia.
The test system of assay [3] is MALME-3M melanoma.
Assay [4] relates to MDA-MB-231 breast.
Assay [5] has as its system RXF 393 renal.
Assay [6] has as its system SF-268 CNS.
In assay [7] the test system is SF-295 CNS.
The test system of assay [8] is SF-539 CNS.
In assay [9] the test system is UACC-257 melanoma.
In assay [10] the test system is M14 melanoma.
The subject of assay [11] is HCT-15 colon.
Assay [12] deals with HT29 colon.
Assay [13] deals with SNB-75 CNS.
The test system of assay [14] is SNB-19 CNS.
In assay [15] the test system is U251 CNS.
For assay [16], the system named is PC-3 prostate.
Assay [17] concerns SK-MEL-5 melanoma.
Assay [18] concerns UACC-62 melanoma.
For assay [19], the system named is LOX IMVI melanoma.
For assay [20], the system named is SK-MEL-28 melanoma.

Compounds without any hit were thinned out: in the full panel of roughly 83,000, 20% have a hit.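 Values shown are percent growth following 48 h exposure of cells in 96-well plates to a single concentration of compound; below 10 was considered active.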 Unmarked numbers belong to inactive results. Calls of active or inactive are those of the source.

`COc1ccc(C[C@H](N)C(=O)N[C@@H]2[C@@H](CO)OC(n3cnc4c(N(C)C)ncnc43)[C@@H]2O)cc1` (stereo not given in full): the growth in assay [1] is -7.63% (active); in [2], -11.4% (active); in assay [3], -78.1% (active); in assay [4], -10.1% (active); in assay [5] it was -86.6% (active); in assay [6], -42.5% (active). Moreover, the growth in [7] was -43% (active); in assay [8] it was -42.9% (active); in assay [9], -64.7% (active); in [10] it was -85.5% (active); in assay [11], 71.6%; in assay [12], -63.8% (active). In addition, the growth is -40.7% (active) in assay [13]; -4.27% (active) in [14]; -91.6% (active) in assay [15]; -6.6% (active) in assay [16]; -96.6% (active) in [17]; -81.3% (active) in [18]. Besides, the values for the growth in [19] and in assay [20] were -61.9% (active) and -64.4% (active), respectively.

Take `Nc1ncc(-c2ccc3ncnc(Nc4ccc(F)c(Cl)c4)c3c2)cn1`: the growth was 43.3% in assay [1]; 55.5% in assay [2]; 36.3% in assay [3]; 54.4% in assay [4]; 32.9% in assay [5]; 54.9% in [6]. Also, the growth in [7] is 16.2%; in assay [8] it was 55.4%; in [9] it was 101%; in assay [10], 87.5%; in [11] it was 45.9%; in assay [12], 32.8%. The growth in assay [13] is -12.6% (active); in [14], 90.5%; in assay [15] it was -14.8% (active); in [16], 64.5%; in assay [17], 95.8%; in assay [18] it was 103%. Besides, the results for the growth in [19] and in assay [20] were 35.6% and 102%, respectively.

Consider `O=c1nc(N2CCOCC2)oc2c(-c3cccc4ccccc34)cccc12`, for which the growth in assay [1] was 97.7%; in [2], 90.1%; in [3], 75.2%; in assay [4], 93.5%; in [5] it was 61.1%; in assay [6] it was 80.6%. The growth in [7] is 89.2%; in [8] it was 85%; in assay [9], 96.5%; in [10], 93.2%; in assay [11], 93.3%; in [12], 89.6%. Moreover, the growth in assay [13] is 46.9%; in assay [14], 91.8%; in assay [15], 85.8%; in assay [16] it was 59.7%; in assay [17], 79.2%; in assay [18], 54.4%. Further, the results for the growth in [19] and in assay [20] were 80.1% and 94.4%, respectively.

As to `O=C(O)c1ccc(-c2nn(-c3ccc(C(=O)O)cc3)cc2/C=N/Nc2c(F)c(F)cc(F)c2F)cc1`, the growth in assay [1] is 105%; in assay [2], 105%; in assay [3] it was 93.7%; in assay [4], 105%; in assay [5] it was 112%; in assay [6] it was 93.2%. The growth in assay [7] is 102%; in assay [8], 102%; in assay [9], 95.7%; in assay [10], 96.6%; in [11], 107%; in assay [12] it was 99.6%. The growth was 105% in assay [13]; 110% in assay [14]; 104% in assay [15]; 101% in assay [16]; 107% in assay [17]; 106% in assay [18]. Moreover, the results for the growth in [19] and in [20] were 100% and 104%, respectively.

For the molecule `O=C(Nc1ccc(-n2cc(-c3ccncc3)c(-c3ccc(O)c(Cl)c3)n2)cc1)c1cc(Cl)cc(Cl)c1`, the growth was 38.9% in assay [1]; 11.5% in assay [2]; 34% in assay [3]; -54.1% (active) in [4]; -80.2% (active) in assay [5]; 49.4% in [6]. For the same molecule, the growth in assay [7] was -11.1% (active); in assay [8], 12.8%; in assay [9], 66.9%; in assay [10], -40.4% (active); in assay [11], 11.2%; in [12] it was -19.5% (active). The growth in assay [13] is 60.6%; in [14], 50%; in [15] it was 26.8%; in [16] it was 35.6%; in [17], 2.65% (active); in [18], 65.9%. The growth in assay [19] was 1.16% (active); in assay [20], 53.4%.

`Fc1ccc(Nc2ncnc3ccc(-c4cn[nH]c4)cc23)cc1Cl`: the growth in assay [1] is 50.8%; in assay [2], 66.5%; in assay [3] it was 54.9%; in assay [4] it was 63.5%; in assay [5] it was 40.3%; in [6] it was 59.6%. For the same molecule, the growth in [7] is 56.3%; in assay [8], 49.7%; in [9], 89.5%; in assay [10] it was 58.7%; in [11] it was 60.4%; in [12] it was 60.6%. The growth was 40.5% in assay [13]; 68.6% in assay [14]; 61.8% in assay [15]; 47.3% in assay [16]; 40.4% in [17]; 60% in [18]. For the same molecule, the growth in assay [19] is 49%; in assay [20] it was 69.3%.

On to `O=C(O)c1cccc(S(=O)(=O)c2ccccc2)c1`, for which the growth was 107% in [1]; 107% in assay [2]; 87.7% in assay [3]; 123% in [4]; 101% in assay [5]; 103% in [6]. In addition, the growth in assay [7] is 95%; in [8] it was 98.5%; in assay [9], 105%; in [10], 95.9%; in [11], 99.4%; in assay [12], 104%. Also, the growth in assay [13] is 84.2%; in [14], 110%; in assay [15] it was 108%; in assay [16], 100%; in assay [17], 97%; in assay [18] it was 101%. The growth was 99% in [19] and 98.9% in [20].

On to `COc1cc(-c2nc(N)n(CC(=O)Nc3ccc(/C(C)=N\O)cc3)n2)cc(OC)c1OC`, for which the growth was 108% in [1]; 96.1% in assay [2]; 96.7% in assay [3]; 103% in assay [4]; 105% in assay [5]; 93.5% in [6]. The growth was 101% in assay [7]; 97.1% in assay [8]; 63.7% in assay [9]; 101% in assay [10]; 101% in assay [11]; 86.4% in assay [12]. Besides, the growth is 74.1% in [13]; 99.9% in assay [14]; 85.8% in assay [15]; 76.7% in assay [16]; 97.9% in assay [17]; 83.6% in [18]. The growth in assay [19] is 99.6%; in assay [20] it was 94.2%.

The record behind these values is PubChem BioAssay (NCI).
